Data taken from PubChem BioAssay AID1159580 (chemical genetic matrix, 2015).
Values joined by “and” are separate entries in the source; they are usually repeats but may differ in a detail not shown here. Identical values can stand only once. The whole screen tested about 5,500 compounds, of which about 2,000 (36%) were called active. About 18% were inconclusive and are not listed. Rule as the data show it: active = normalized growth mostly below about 0.91 (no sharp cut-off); inconclusive = no clear call, values can overlap the other calls; inactive = mostly above about 0.92. Some of the results follow.

Test: chemical genetic growth profiling, strain panel (AID 1159580);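 also: tested at 20 µM; growth read once vehicle control cultures reached saturation at 30 °C; 1 = growth at the plate median or of vehicle wells; lower values mean less growth of the strain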
Conditions: S. cerevisiae deletion strains, growth OD

Measured: normalized growth

Cc1cc(C2CCCCC2)n(O)c(=O)c1
active: locus YAL013W, strain DEP1, active compounds read low 0.0568 | locus YAL021C, strain ccr4, active compounds read low 0.0678 | locus YAL026C, strain drs2, active compounds read low 0.0676 | locus YAL030W, strain snc1, active compounds read low 0.0625 | locus YBL061C, strain skt5, active compounds read low 0.0672 | locus YBR009C, strain hhf1, active compounds read low 0.0705 | locus YBR021W, strain FUR4, active compounds read low 0.0983 | locus YBR023C, strain chs3, active compounds read low 0.0704 | locus YBR171W, strain sec66, active compounds read low 0.0805 | locus YBR229C, strain ROT2, active compounds read low 0.0502 | locus YBR231C, strain swc5, active compounds read low 0.0693 | locus YBR279W, strain paf1, active compounds read low 0.0649 | locus YCL011C, strain gbp2, active compounds read low 0.0616 | locus YCL016C, strain dcc1, active compounds read low 0.0719 | locus YCL029C, strain bik1, active compounds read low 0.0632 | locus YCL061C, strain MRC1, active compounds read low 0.0677 | locus YCL069W, strain vba3, active compounds read low 0.0654 | locus YCR088W, strain abp1, active compounds read low 0.0632 | locus YDL005C, strain med2, active compounds read low 0.0889 | locus YDL035C, strain GPR1, active compounds read low 0.0542 | locus YDL040C, strain nat1, active compounds read low 0.0679 | locus YDL074C, strain BRE1, active compounds read low 0.0802 | locus YDL101C, strain DUN1, active compounds read low 0.0596 | locus YDL134C, strain PPH21, active compounds read low 0.0521 | locus YDL185W, strain tfp1, active compounds read low 0.058 | locus YDL192W, strain arf1, active compounds read low 0.0653 | locus YDR001C, strain nth1, active compounds read low 0.0631 | locus YDR069C, strain doa4, active compounds read low 0.0665 | locus YDR101C, strain arx1, active compounds read low 0.06 | locus YDR137W, strain rgp1, active compounds read low 0.0918 | locus YDR159W, strain sac3, active compounds read low 0.0928 | locus YDR162C, strain NBP2, active compounds read low 0.0474 | locus YDR195W, strain ref2 0.135 | locus YDR297W, strain sur2, active compounds read low 0.0662 | locus YDR318W, strain mcm21, active compounds read low 0.0655 | locus YDR334W, strain swr1, active compounds read low 0.0673 | locus YDR335W, strain msn5, active compounds read low 0.0634 | locus YDR388W, active compounds read low 0.0556 | locus YDR392W, strain spt3, active compounds read low 0.101 | locus YDR502C, strain sam2, active compounds read low 0.0664 | locus YEL003W, strain gim4, active compounds read low 0.0625 | locus YEL037C, strain rad23, active compounds read low 0.0622 | locus YEL061C, strain CIN8 (second series), active compounds read low 0.0671 | locus YEL061C, strain CIN8, active compounds read low 0.0514 | locus YER015W, strain faa2, active compounds read low 0.0656 | locus YER016W, strain bim1, active compounds read low 0.0682 | locus YER110C, active compounds read low 0.0812 | locus YER111C, strain swi4, active compounds read low 0.0758 | locus YER155C, strain BEM2 (second series), active compounds read low 0.0947 | locus YER155C, strain BEM2, active compounds read low 0.0718 | locus YER167W, strain BCK2, active compounds read low 0.0519 | locus YFR010W, strain ubp6, active compounds read low 0.0703 | locus YGL078C, strain dbp3, active compounds read low 0.0608 | locus YGL086W, strain mad1, active compounds read low 0.0597 | locus YGL167C, strain pmr1, active compounds read low 0.0798 | locus YGL173C, strain kem1, active compounds read low 0.0716 | locus YGL227W, strain vid30, active compounds read low 0.0707 | locus YGL240W, strain doc1, active compounds read low 0.0866 | locus YGL248W, strain PDE1, active compounds read low 0.0515 | locus YGL253W, strain hxk2, active compounds read low 0.058 | locus YGR078C, strain PAC10, active compounds read low 0.0546 | locus YGR135W, strain pre9, active compounds read low 0.065 | locus YGR252W, strain gcn5, active compounds read low 0.175 | locus YHR013C, strain ard1, active compounds read low 0.11 | locus YHR027C, strain rpn1, active compounds read low 0.0647 | locus YHR030C, strain SLT2, active compounds read low 0.0526 and 0.0937 | locus YHR079C, strain IRE1 (second series), active compounds read low 0.0583 | locus YHR079C, strain IRE1, active compounds read low 0.109 | locus YHR094C, strain hxt1, active compounds read low 0.0632 | locus YHR129C, strain ARP1, active compounds read low 0.0642 | locus YHR142W, strain chs7, active compounds read low 0.0791 | locus YHR200W, strain rpn10, active compounds read low 0.0659 | locus YIL066C, strain RNR3, active compounds read low 0.0522 | locus YIL073C, strain SPO22, active compounds read low 0.112 | locus YIL125W, strain kgd1, active compounds read low 0.0598 | locus YIR030C, strain dcg1, active compounds read low 0.0627 | locus YJL092W, strain hpr5, active compounds read low 0.063 | locus YJL095W, strain BCK1 (second series), active compounds read low 0.0609 | locus YJL095W, strain BCK1, active compounds read low 0.063 and 0.0938 | locus YJL115W, strain asf1, active compounds read low 0.0778 | locus YJL129C, strain trk1, active compounds read low 0.0912 | locus YJL134W, strain LCB3, active compounds read low 0.0539 | locus YJL154C, strain vps35, active compounds read low 0.0631 | locus YJL164C, strain tpk1, active compounds read low 0.0734 | locus YJL166W, strain qcr8, active compounds read low 0.0662 | locus YJL168C, strain set2, active compounds read low 0.0634 | locus YJL187C, strain SWE1 (second series), active compounds read low 0.053 | locus YJL187C, strain SWE1, active compounds read low 0.0672 | locus YJR043C, strain POL32, active compounds read low 0.068 | locus YJR066W, strain TOR1, active compounds read low 0.00216 | locus YJR075W, strain HOC1, active compounds read low 0.0627 | locus YKL009W, strain mrt4, active compounds read low 0.0702 | locus YKL068W, active compounds read low 0.0617 | locus YKL085W, strain MDH1 (second series), active compounds read low 0.0539 | locus YKL085W, strain MDH1, active compounds read low 0.0539 | locus YKL160W, strain elf1, active compounds read low 0.0716 | locus YKL190W, strain CNB1, active compounds read low 0.0484 | locus YKR001C, strain vps1, active compounds read low 0.0653 | locus YKR026C, strain gcn3, active compounds read low 0.0732 | locus YKR091W, strain srl3, active compounds read low 0.069 | locus YLL001W, strain dnm1, active compounds read low 0.0664 | locus YLL026W, active compounds read low 0.0595 | locus YLL041C, strain sdh2, active compounds read low 0.0627 | locus YLR027C, strain aat2, active compounds read low 0.0603 | locus YLR039C, strain RIC1, active compounds read low 0.0987 | locus YLR058C, strain SHM2, active compounds read low 0.0519 | locus YLR102C, strain apc9, active compounds read low 0.0656 | locus YLR113W, strain HOG1, active compounds read low 0.121 | locus YLR221C, strain rsa3, active compounds read low 0.0659 | locus YLR258W, strain gsy2, active compounds read low 0.0669 | locus YLR262C, strain YPT6 (second series), active compounds read low 0.0856 | locus YLR262C, strain YPT6, active compounds read low 0.115 | locus YLR268W, strain sec22, active compounds read low 0.0687 | locus YLR320W, strain mms22, active compounds read low 0.0895 | locus YLR330W, strain CHS5, active compounds read low 0.0525 | locus YLR342W, strain FKS1 (second series), active compounds read low 0.0737 | locus YLR342W, strain FKS1, active compounds read low 0.0735 | locus YLR357W, strain rsc2, active compounds read low 0.133 | locus YLR370C, strain arc18, active compounds read low 0.0637 | locus YLR371W, strain rom2, active compounds read low 0.0664 | locus YLR384C, strain iki3, active compounds read low 0.0637 | locus YLR418C, strain cdc73, active compounds read low 0.0958 | locus YML016C, strain PPZ1, active compounds read low 0.0483 | locus YML032C, strain rad52, active compounds read low 0.0723 | locus YML120C, strain ndi1, active compounds read low 0.0605 | locus YML124C, strain tub3, active compounds read low 0.0619 | locus YMR058W, strain fet3, active compounds read low 0.0627 | locus YMR078C, strain ctf18, active compounds read low 0.0787 | locus YMR125W, strain sto1, active compounds read low 0.0836 | locus YMR129W, active compounds read low 0.0601 | locus YMR205C, strain PFK2, active compounds read low 0.0903 | locus YMR223W, strain ubp8, active compounds read low 0.0675 | locus YMR231W, strain pep5, active compounds read low 0.0767 | locus YMR307W, strain GAS1, active compounds read low 0.146 | locus YNL067W, strain RPL9B, active compounds read low 0.0522 | locus YNL071W, strain lat1, active compounds read low 0.0645 | locus YNL183C, strain NPR1, active compounds read low 0.0014 | locus YNL209W, strain ssb2, active compounds read low 0.0627 | locus YNL233W, strain BNI4, active compounds read low 0.0583 | locus YNL248C, strain rpa49, active compounds read low 0.0814 | locus YNL250W, strain rad50, active compounds read low 0.0854 | locus YNL271C, strain bni1, active compounds read low 0.0657 | locus YNL298W, strain CLA4, active compounds read low 0.0613 | locus YNL307C, strain MCK1, active compounds read low 0.0688 | locus YNL322C, strain KRE1 (second series), active compounds read low 0.0705 | locus YNR049C, strain mso1, active compounds read low 0.0644 | locus YNR052C, strain pop2, active compounds read low 0.0622 | locus YOL147C, strain pex11, active compounds read low 0.0601 | locus YOR001W, strain rrp6, active compounds read low 0.0736 | locus YOR061W, strain CKA2, active compounds read low 0.0512 | locus YOR069W, strain VPS5, active compounds read low 0.0495 | locus YOR070C, strain gyp1, active compounds read low 0.0684 | locus YOR080W, strain dia2, active compounds read low 0.0706 | locus YOR083W, strain WHI5, active compounds read low 0.0687 | locus YOR106W, strain vam3, active compounds read low 0.065 | locus YOR136W, strain idh2, active compounds read low 0.0767 | locus YOR144C, strain elg1, active compounds read low 0.062 | locus YOR184W, strain ser1, active compounds read low 0.0708 | locus YOR231W, strain MKK1, active compounds read low 0.0947 | locus YOR265W, strain rbl2, active compounds read low 0.066 | locus YOR270C, strain vph1, active compounds read low 0.0971 | locus YOR290C, strain snf2, active compounds read low 0.0737 | locus YOR316C, strain cot1, active compounds read low 0.0627 | locus YPL051W, strain arl3, active compounds read low 0.0688 | locus YPL078C, strain atp4, active compounds read low 0.0715 | locus YPL106C, strain sse1, active compounds read low 0.116 | locus YPL240C, strain hsp82, active compounds read low 0.0653 | locus YPL256C, strain CLN2, active compounds read low 0.116 | locus YPR119W, strain clb2, active compounds read low 0.0705 | locus YPR141C, strain kar3, active compounds read low 0.0696 | locus YPR163C, strain tif3, active compounds read low 0.0728 | locus YPR167C, strain met16, active compounds read low 0.0671 | strain wtn01, active compounds read low 0.0665
